Measured values reported in PubChem BioAssay.
Values joined by “and” are separate entries in the source; they are usually repeats but may differ in a detail not shown here. Equal entries are not always repeated. Results filed as inconclusive are left out. Some structures have more than one record in an assay (separate samples or runs), and their calls can disagree. Active and inactive are the calls of the source.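 Rule for the calls, unless noted: active = GFP signal, as percent of the solvent control, above the screen mean plus 3 SD, about 149; inconclusive = no reading because the compound's own fluorescence upset strain identification; inactive = the rest.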

Tests used:
[1] = rapamycin-like changes in RPL19A-GFP expression – cell-based, S. cerevisiae, multiplex flow cytometry, primary screen (AID 1862; in the data active = percent of DMSO control GFP below about 86%;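 note: lower values mimic rapamycin by blocking the RPL19A rise seen in DMSO cells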); details: S. cerevisiae RPL19A-GFP strain, flow cytometry fluorescence, 3 h; at 10 µM; stronger effect = lower value
[2] = TOR pathway GLN3 branch reporter MEP2-GFP changes – S. cerevisiae, multiplex flow cytometry, primary screen (AID 1867;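 active = GFP response, as percent of the DMSO control, above the screen-wide mean plus 3 SD, about 139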;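 note: median GFP channel fluorescence of barcode-gated MEP2-GFP cells measured by flow cytometry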); details: S. cerevisiae MEP2-GFP strain, 3 h, at 10 µM, stronger effect = higher value, 100% means same as DMSO wells
[3] = TOR pathway RTG branch CIT2 reporter changes – S. cerevisiae, GFP fusion, multiplex flow cytometry, primary screen (AID 1870;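 active = percent response above a set limit, the screen-wide mean plus 3 SD, cut at about 130% in these data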;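 note: barcoded CIT2-GFP strain pooled with four other GFP strains with rapamycin as positive control; median GFP fluorescence per well over plate mean of DMSO wells so 100% = DMSO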); details: S. cerevisiae CIT2-GFP expression, 3 h, at 10 µM, stronger effect = higher value
[4] = TOR pathway LAP4-GFP level changes – S. cerevisiae, multiplex flow cytometry, primary screen (AID 1873); details: S. cerevisiae LAP4-GFP expression, 3 h, at 10 µM, stronger effect = higher value
[5] = yeast AGP1-GFP level changes, GLN3 branch – cell-based, multiplex flow cytometry, S. cerevisiae, primary screen (AID 1887;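 active = GFP signal above the screen-wide mean plus 3 SD, that is over about 124.5% of the solvent control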;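 note: AGP1-GFP fusion strain of S. cerevisiae within a five-strain barcoded multiplex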); details: 3 h, at 10 µM, stronger effect = higher value
[6] = hit retest on RPL19A-GFP reporter strain – cell-based, S. cerevisiae, flow cytometry, cherry picks, mother/daughter gates, confirmation (AID 2270;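 active = GFP response below 50% of the DMSO control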); details: 3 h, at 10 µM, stronger effect = lower value, 100 = same GFP as DMSO wells
[7] = yeast TOR pathway reporter LAP4-GFP change – cell-based, cherry picks, flow cytometry, mother/daughter gates, confirmation (AID 2271;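 active = GFP response above 150% of the DMSO control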;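 note: ratio of sample to DMSO plate mean so 100% equals DMSO level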); details: S. cerevisiae LAP4-GFP strain, 3 h, at 10 µM, stronger effect = higher value, 100 means same as DMSO control
[8] = TOR pathway reporter MEP2-GFP, retest of hits – S. cerevisiae, flow cytometry GFP, cherry picks, confirmation (AID 2272;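 active = GFP response above 150% of the DMSO control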;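 note: ratio of well signal to plate DMSO mean so 100% equals DMSO level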); details: S. cerevisiae MEP2-GFP strain, 3 h, at 10 µM, stronger effect = higher value
[9] = TOR pathway CIT2 reporter hit retest – S. cerevisiae, GFP fusion, cherry picks, mother/daughter gates, confirmation (AID 2274;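 active = GFP response above 150% of the DMSO level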); details: S. cerevisiae CIT2-GFP strain, flow cytometry, 3 h, at 10 µM, stronger effect = higher value
[10] = reduced mouse 2C T cell binding to pMHC/ICAM-1 vesicles – MLPCN validation set, flow cytometry, LFA-1/ICAM-1 modulator project, pilot screen (AID 2523;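 active = response below a set limit, under 55% cells CD8-positive and vesicle-bound, and CD8 cells' 90th-percentile brightness under 279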;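 for vesicle binding response: mean PE anti-B7-1 fluorescence of CD8+ cells relative to row control; 100% = QL9-loaded vesicles with DMSO vehicle in the same plate row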); details: 2C mouse CD8+ T cells, at 7 µM, stronger effect = lower value; double positive events: measured here: CD8+/vesicle+ event percentage
[11] = biological target: Integrin beta-1 (Homo sapiens) + Integrin alpha-4 (Homo sapiens) (UniProt P13612+P05556); test: alpha4beta1 integrin LIBS antibody binding reduction – U937 cells, HUTS-21 mAb, flow cytometry, validation set, VLA-4 allosteric modulator project, pilot screen (AID 2674;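 active = inhibition above 50%, about 3 SD of the validation set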;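 note: antibody binding induced by the VLA-4 ligand LDV present at three times its Kd; 0% = LDV ligand with antibody and no compound and 100% = antibody without LDV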); details: HUTS-21 LIBS mAb binding, at 6.7 µM, stronger effect = higher value, binding induced by LDV ligand
Sequence of Integrin beta-1 (Homo sapiens) + Integrin alpha-4 (Homo sapiens) (P05556 whole entry, looked up): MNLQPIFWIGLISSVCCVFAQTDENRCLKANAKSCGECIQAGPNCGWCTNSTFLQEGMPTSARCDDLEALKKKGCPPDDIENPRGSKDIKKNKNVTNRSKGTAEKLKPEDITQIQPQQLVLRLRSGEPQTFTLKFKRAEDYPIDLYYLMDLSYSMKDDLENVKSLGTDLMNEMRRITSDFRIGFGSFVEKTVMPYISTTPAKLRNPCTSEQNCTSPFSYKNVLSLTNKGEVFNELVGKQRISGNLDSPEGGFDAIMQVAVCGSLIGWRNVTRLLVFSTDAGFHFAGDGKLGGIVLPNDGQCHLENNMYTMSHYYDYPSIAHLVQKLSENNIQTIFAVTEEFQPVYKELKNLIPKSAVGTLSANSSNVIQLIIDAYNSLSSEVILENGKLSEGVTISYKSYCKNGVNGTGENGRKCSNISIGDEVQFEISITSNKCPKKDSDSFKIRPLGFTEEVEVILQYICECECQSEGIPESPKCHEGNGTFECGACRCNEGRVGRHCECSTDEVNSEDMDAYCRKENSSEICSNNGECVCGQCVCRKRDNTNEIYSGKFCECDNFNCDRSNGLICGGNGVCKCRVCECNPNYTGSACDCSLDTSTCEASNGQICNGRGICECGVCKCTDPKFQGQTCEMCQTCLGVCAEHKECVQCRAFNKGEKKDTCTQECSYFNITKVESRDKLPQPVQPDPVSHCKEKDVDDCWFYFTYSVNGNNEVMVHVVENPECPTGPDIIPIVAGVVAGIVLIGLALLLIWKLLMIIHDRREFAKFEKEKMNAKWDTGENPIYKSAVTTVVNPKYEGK
Sequence of Integrin beta-1 (Homo sapiens) + Integrin alpha-4 (Homo sapiens) (P13612 whole entry, looked up): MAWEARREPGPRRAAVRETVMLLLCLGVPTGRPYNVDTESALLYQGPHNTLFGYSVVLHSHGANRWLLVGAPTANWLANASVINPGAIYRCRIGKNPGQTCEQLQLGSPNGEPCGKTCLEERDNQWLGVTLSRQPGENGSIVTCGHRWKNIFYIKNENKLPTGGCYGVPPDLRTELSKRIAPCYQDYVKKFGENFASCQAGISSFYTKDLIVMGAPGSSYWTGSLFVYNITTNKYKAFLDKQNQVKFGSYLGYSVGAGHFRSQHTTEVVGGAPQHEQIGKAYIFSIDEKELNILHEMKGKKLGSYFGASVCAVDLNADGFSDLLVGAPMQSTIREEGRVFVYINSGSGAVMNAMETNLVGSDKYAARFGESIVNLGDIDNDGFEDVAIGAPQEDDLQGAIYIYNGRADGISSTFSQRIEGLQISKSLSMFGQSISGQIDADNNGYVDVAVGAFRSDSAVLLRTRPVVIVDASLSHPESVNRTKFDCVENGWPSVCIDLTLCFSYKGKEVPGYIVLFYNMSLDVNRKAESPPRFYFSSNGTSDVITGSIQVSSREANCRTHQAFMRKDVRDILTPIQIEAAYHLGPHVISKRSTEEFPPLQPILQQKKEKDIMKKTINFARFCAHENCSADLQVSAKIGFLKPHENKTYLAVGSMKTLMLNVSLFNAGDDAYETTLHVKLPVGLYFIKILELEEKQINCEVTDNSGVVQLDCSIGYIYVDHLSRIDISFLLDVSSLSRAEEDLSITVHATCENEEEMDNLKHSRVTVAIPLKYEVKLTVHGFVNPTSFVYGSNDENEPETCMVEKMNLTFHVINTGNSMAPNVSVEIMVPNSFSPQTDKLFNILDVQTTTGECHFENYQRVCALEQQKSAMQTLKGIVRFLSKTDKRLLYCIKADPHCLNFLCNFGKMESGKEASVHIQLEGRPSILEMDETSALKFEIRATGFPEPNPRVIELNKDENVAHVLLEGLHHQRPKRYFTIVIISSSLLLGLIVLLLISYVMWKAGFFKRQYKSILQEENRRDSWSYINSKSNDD

[12] = calorie-restriction mimetic ROS inhibitors, yeast – validation compound set, pilot screen (AID 2706;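 active = superoxide response below 65% of plate, a cut near 3 SD across the whole screen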;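 note: yeast exposed to compound for one week at 30 degrees C before staining; 100% = mean of all compound wells on the same plate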); details: S. cerevisiae aging, superoxide DHE fluorescence; at 10 µM; stronger effect = lower value
[13] = biological target: Beta-adrenergic receptor kinase 1 (Homo sapiens) (UniProt P25098); test: GRK2 binders displacing RNA aptamer, biochemical, validation, human GRK2, bead flow cytometry (AID 488806;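 active = aptamer binding inhibition above 30%, about 3 SD of noise from non-fluorescent compounds; inactive = inhibition at or below 30%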); details: bead-bound GRK2, FAM-aptamer displacement, at 10 µM, stronger effect = higher value
Sequence of Beta-adrenergic receptor kinase 1 (Homo sapiens) (P25098 whole entry, looked up): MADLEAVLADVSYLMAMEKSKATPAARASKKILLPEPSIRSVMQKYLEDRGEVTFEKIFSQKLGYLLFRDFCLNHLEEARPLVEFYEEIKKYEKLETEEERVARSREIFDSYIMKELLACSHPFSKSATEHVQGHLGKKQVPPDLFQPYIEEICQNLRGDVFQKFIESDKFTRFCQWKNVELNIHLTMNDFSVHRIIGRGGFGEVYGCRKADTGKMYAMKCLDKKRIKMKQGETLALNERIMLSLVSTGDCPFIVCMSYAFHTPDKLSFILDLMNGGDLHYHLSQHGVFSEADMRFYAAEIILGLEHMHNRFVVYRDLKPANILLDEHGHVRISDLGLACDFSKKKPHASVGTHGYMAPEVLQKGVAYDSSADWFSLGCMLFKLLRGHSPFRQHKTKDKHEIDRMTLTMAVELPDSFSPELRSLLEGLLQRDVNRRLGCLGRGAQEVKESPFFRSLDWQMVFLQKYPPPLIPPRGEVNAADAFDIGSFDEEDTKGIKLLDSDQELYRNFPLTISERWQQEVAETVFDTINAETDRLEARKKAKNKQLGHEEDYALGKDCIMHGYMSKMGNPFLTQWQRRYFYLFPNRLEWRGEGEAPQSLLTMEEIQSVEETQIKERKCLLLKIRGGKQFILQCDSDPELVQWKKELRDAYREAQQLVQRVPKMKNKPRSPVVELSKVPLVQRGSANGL

[14] = biological target: Beta-2 adrenergic receptor (Homo sapiens) (UniProt P07550); test: agonist-induced loss of surface beta2AR – cell-based, FAP fluorogen, flow cytometry, validation set, pilot screen (AID 504459;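 active = percent response above 42, roughly 3 SD of non-fluorescent test compounds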;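 note: agonist-driven loss of surface beta2AR via internalization measured by FAP dye flow cytometry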); details: Am2.2-beta2AR cells, at 10 µM, stronger effect = higher value
Sequence of Beta-2 adrenergic receptor (Homo sapiens) (P07550 whole entry, looked up): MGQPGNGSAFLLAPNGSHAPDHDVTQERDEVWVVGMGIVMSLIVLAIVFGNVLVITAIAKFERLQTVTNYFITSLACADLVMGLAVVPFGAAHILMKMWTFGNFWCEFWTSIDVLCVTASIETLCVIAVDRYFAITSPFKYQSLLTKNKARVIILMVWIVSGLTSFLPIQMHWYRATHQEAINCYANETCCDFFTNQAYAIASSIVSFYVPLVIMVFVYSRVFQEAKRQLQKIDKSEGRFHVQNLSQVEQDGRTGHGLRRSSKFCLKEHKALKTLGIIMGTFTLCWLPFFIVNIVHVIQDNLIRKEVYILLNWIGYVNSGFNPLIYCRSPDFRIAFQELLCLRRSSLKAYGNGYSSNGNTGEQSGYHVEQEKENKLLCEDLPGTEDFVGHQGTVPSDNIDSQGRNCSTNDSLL

[15] = biological target: AP-2 complex subunit beta (Homo sapiens) (UniProt P63010); test: beta-arrestin/AP2 interaction blockers – biochemical, validation set, GST-AP2 beads, flow cytometry, pilot screen (AID 504541;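 active = inhibition above 54%, about 3 SD of non-fluorescent compounds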;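 note: AP2 carries R879A mutation and is captured from E. coli lysate; bead-bound FITC arrestin peptide fluorescence measuring arrestin peptide binding to AP2; 0% = DMSO wells and 100% = excess unlabeled arrestin peptide control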); details: FITC arrestin peptide, at 10 µM, stronger effect = higher value, AP2 beta2 appendage fragment, R879A mutant
Sequence of AP-2 complex subunit beta (Homo sapiens) (P63010 whole entry, looked up, the tested form may be a part, one chain of several): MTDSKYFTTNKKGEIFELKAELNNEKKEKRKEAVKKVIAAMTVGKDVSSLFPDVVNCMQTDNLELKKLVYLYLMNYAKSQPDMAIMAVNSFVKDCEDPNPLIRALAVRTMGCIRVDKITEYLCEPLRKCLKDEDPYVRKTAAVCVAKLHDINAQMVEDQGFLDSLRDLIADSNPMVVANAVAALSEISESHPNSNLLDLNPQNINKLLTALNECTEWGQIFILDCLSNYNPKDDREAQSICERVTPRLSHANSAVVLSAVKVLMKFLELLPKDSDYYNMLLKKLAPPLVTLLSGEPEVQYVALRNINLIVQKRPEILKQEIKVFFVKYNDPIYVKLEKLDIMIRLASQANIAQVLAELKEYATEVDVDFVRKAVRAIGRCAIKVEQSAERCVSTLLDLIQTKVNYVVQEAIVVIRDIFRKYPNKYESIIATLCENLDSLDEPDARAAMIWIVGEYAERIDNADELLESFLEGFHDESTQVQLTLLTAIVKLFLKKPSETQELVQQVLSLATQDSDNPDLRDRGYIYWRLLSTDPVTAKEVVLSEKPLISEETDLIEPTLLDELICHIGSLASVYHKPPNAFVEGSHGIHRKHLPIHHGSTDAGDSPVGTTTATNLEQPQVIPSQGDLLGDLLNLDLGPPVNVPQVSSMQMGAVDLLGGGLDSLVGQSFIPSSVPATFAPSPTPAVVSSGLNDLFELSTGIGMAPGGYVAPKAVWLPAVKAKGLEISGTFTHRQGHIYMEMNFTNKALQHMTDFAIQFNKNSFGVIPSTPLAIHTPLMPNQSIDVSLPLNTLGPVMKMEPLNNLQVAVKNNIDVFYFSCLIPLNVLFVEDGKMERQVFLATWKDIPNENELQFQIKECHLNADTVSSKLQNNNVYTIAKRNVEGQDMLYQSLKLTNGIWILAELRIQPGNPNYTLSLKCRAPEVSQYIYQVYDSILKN

[16] = cytosolic pH regulators acting via V-ATPase – S. cerevisiae, pHLuorin, HTS validation (AID 504600; in the data active = response above about 15%;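 note: plate controls were DMSO for no effect and reference compound for full effect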); details: V-ATPase proton transport, at 10 µM, stronger effect = higher value
[17] = system: anti-desmoglein-3 scFv antibody binding to human DSG3; test: blockers of pathogenic pemphigus antibody–desmoglein-3 binding – biochemical, validation compound set, bead-based, flow cytometry, pilot screen (AID 588368;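 active = binding below the plate cutoff, the plate median minus 3 SD, with a reading above zero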;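 note: signal is the median channel fluorescence of bead-bound GFP antibody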); details: Protein G beads, DSG3-Fc, scFv-GFP binding, at 10 µM, stronger effect = lower value
[18] = Nile Red efflux blockade in pump-expressing yeast – validation compound set, multiplex, phenotypic, pilot screen (AID 588506;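 active = efflux inhibition above 0.42, the validation set average plus 4 SD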;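 note: Nile Red retained in cells so higher fluorescence means more efflux inhibition; 0 = negative control wells and 1 = enniatin B 25 µM full block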); details: S. cerevisiae pump-expressing triplex, Nile Red efflux flow cytometry; at 10 µM; stronger effect = higher value; the pumps come from Candida albicans
[19] = biological target: ATP-binding cassette sub-family B member 6 (Homo sapiens) (UniProt Q9NP58); test: blockers of ABCB6-driven porphyrin uptake – K562-ABCB6 cells, flow cytometry, validation set, pilot screen (AID 588550;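 active = inhibition above the screen-wide mean plus 3 SD, about 51%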;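 note: 0% = DMSO wells and 100% = benzethonium chloride 70 µM positive control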); details: K562-ABCB6 porphyrin accumulation, 1 h, at 10 µM, stronger effect = higher value
Sequence of ATP-binding cassette sub-family B member 6 (Homo sapiens) (Q9NP58 whole entry, looked up): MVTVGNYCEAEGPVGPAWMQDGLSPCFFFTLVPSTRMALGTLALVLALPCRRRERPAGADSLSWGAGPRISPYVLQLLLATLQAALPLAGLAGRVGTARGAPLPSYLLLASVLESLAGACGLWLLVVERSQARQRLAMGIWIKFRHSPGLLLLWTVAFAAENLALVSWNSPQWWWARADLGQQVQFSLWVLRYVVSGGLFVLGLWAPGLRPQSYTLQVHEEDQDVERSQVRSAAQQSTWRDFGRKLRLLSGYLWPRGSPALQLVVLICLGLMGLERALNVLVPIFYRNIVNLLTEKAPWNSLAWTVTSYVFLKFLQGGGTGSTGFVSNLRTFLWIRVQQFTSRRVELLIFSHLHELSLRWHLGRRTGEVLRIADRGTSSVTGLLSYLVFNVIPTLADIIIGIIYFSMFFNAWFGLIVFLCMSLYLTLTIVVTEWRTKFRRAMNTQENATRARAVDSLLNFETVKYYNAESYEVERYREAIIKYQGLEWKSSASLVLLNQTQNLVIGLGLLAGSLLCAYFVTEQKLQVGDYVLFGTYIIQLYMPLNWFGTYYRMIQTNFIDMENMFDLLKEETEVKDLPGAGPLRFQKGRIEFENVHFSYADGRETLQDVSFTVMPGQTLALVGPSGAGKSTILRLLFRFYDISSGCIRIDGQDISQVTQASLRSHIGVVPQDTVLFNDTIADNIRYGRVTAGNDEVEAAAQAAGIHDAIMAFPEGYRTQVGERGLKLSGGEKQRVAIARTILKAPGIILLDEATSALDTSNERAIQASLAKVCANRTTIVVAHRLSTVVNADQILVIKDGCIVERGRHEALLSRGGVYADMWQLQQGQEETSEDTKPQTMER

[20] = AML differentiation inducers, ER-HoxA9 marrow cells – cell-based, GFP/MAC1 double positive, flow cytometry, validation set, primary screen (AID 588685;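 active = differentiation response of at least 50%, scaled between solvent and reference control, from cells with both markers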;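 note: compound exposure lasts four days before antibody staining and flow analysis; 0% = DMSO wells and 100% = 5 µM fulvestrant positive control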); details: stronger effect = higher value, normalized: vehicle 0, fulvestrant 100
[21] = measured here: daughter cell gate
[22] = measured here: mother cell gate
[23] = measured here: daughter cell gate response
[24] = measured here: mother cell gate response

OC(CCN1CCCCC1)(c1ccccc1)c1ccccc1
97.2%: GFP response relative to DMSO [7, 23]
99%: GFP response vs DMSO [6, 21]
85.8%: GFP response, % of DMSO [9, 22]
102%: GFP response vs DMSO [6, 22]
95.2%: GFP response relative to DMSO [7, 24]
96.5%: GFP response, % of DMSO [9, 21]
62.7%: double positive events [10]
active: percent response of DMSO control [3] 128%
inactive: percent of DMSO control GFP [1] 92.8% | GFP response vs DMSO [2] 126% | GFP response vs DMSO [4] 86.9% | GFP response, % of DMSO [5] 91.9% | GFP response vs DMSO [6] 100% | GFP response relative to DMSO [7] 95% | GFP response vs DMSO [8] 100% | GFP response, % of DMSO [9] 96.5% | vesicle binding response [10] 152% | inhibition [11] 12.3% | superoxide response (% of plate) [12] 107% | aptamer binding inhibition [13] 2% | response [14] 1.89% | inhibition [15] 2.98% | response [16] 5.35% | binding (% of control) [17] 103% | efflux inhibition (fraction of control) [18] -0.24 | inhibition [19] 8% | differentiation response [20] -4.91%

N=c1nc(N2CCCCC2)cc(N)n1O
inactive: percent of DMSO control GFP [1] 90.9% | percent response of DMSO control [3] 107% | GFP response vs DMSO [4] 86.4% | GFP response, % of DMSO [5] 90.1% | GFP response vs DMSO [6] 97.4% | GFP response relative to DMSO [7] 101% | GFP response vs DMSO [8] 98.3% | GFP response, % of DMSO [9] 99.7% | vesicle binding response [10] 117% | inhibition [11] 16.2% | superoxide response (% of plate) [12] 89.4% | aptamer binding inhibition [13] 2% | response [14] -8.64% | inhibition [15] 33.9% | response [16] -5.96% | binding (% of control) [17] 98.5% | efflux inhibition (fraction of control) [18] 0.37 | differentiation response [20] 8.19%
101%: GFP response relative to DMSO [7, 23]
59.7%: double positive events [10]
99.7%: GFP response, % of DMSO [9, 22]
active: GFP response vs DMSO [2] 143% | inhibition [19] 115%
97.4%: GFP response vs DMSO [6, 21] | GFP response vs DMSO [6, 22]
103%: GFP response, % of DMSO [9, 21]
99.3%: GFP response relative to DMSO [7, 24]

CC(=O)[C@@]1(O)CC[C@H]2[C@@H]3CCC4=CC(=O)CC[C@]4(C)[C@H]3[C@@H](O)C[C@@]21C
98.3%: GFP response, % of DMSO [9, 21]
96.5%: GFP response relative to DMSO [7, 24]
99.3%: GFP response vs DMSO [6, 21]
56.2%: double positive events [10]
99.7%: GFP response vs DMSO [6, 22]
94.5%: GFP response, % of DMSO [9, 22]
97.9%: GFP response relative to DMSO [7, 23]
inactive: percent of DMSO control GFP [1] 104% | GFP response vs DMSO [2] 95.9% | percent response of DMSO control [3] 94.9% | GFP response vs DMSO [4] 90.3% | GFP response, % of DMSO [5] 96.4% | GFP response vs DMSO [6] 99.3% | GFP response relative to DMSO [7] 97.7% | GFP response vs DMSO [8] 102% | GFP response, % of DMSO [9] 96.4% | vesicle binding response [10] 182% | inhibition [11] 12.8% | superoxide response (% of plate) [12] 89.3% | aptamer binding inhibition [13] 1% | inhibition [15] -12.8% | response [16] 4.15% | binding (% of control) [17] 100% | efflux inhibition (fraction of control) [18] -0.2 | inhibition [19] 10% | differentiation response [20] -3.43%

CN(C)CCCN1c2ccccc2Sc2ccc(Cl)cc21
64.9% and 70.6%: double positive events [10]
84.9% (active) and 109% (inactive): percent of DMSO control GFP [1]
148% (active) and 129% (inactive): GFP response vs DMSO [2]
-0.17 (inactive) and 0.55 (active): efflux inhibition (fraction of control) [18]
97.2%: GFP response relative to DMSO [7, 24]
103%: GFP response, % of DMSO [9, 21]
107%: GFP response, % of DMSO [9, 22]
inactive: percent response of DMSO control [3] 88.6% and 116% | GFP response vs DMSO [4] 83.1% and 94.1% | GFP response, % of DMSO [5] 91.5% and 115% | GFP response vs DMSO [6] 101% | GFP response relative to DMSO [7] 95% | GFP response vs DMSO [8] 100% | GFP response, % of DMSO [9] 106% | vesicle binding response [10] 163% and 432% | inhibition [11] 7.43% and 1.61% | superoxide response (% of plate) [12] 98.3% and 93.3% | aptamer binding inhibition [13] -6% and -20% | response [14] 17.4% and 15.9% | inhibition [15] -3.39% and -5.93% | response [16] 10.8% and 0.91% | binding (% of control) [17] 107% and 114% | inhibition [19] 10% and 13% | differentiation response [20] -7.37% and 5.73%
100%: GFP response relative to DMSO [7, 23]
102%: GFP response vs DMSO [6, 22]
101%: GFP response vs DMSO [6, 21]

C[C@]12CCC(=O)C=C1CC[C@@H]1[C@@H]2[C@@H](O)C[C@@]2(C)[C@H]1CC[C@]2(O)C(=O)CO
102%: GFP response vs DMSO [6, 21]
104%: GFP response vs DMSO [6, 22]
105%: GFP response, % of DMSO [9, 22]
98.7%: GFP response relative to DMSO [7, 23]
inactive: percent of DMSO control GFP [1] 108% | GFP response vs DMSO [2] 105% | percent response of DMSO control [3] 111% | GFP response vs DMSO [4] 105% | GFP response, % of DMSO [5] 111% | GFP response vs DMSO [6] 104% | GFP response relative to DMSO [7] 96.2% | GFP response vs DMSO [8] 100% | GFP response, % of DMSO [9] 104% | vesicle binding response [10] 165% | inhibition [11] 10.9% | superoxide response (% of plate) [12] 99.2% | aptamer binding inhibition [13] -2% | inhibition [15] 29.5% | response [16] -1.08% | binding (% of control) [17] 95.4% | inhibition [19] 3% | differentiation response [20] -18%
99.7%: GFP response, % of DMSO [9, 21]
58.4%: double positive events [10]
98.3%: GFP response relative to DMSO [7, 24]

CC(=O)O[C@]1(C(C)=O)CC[C@H]2[C@@H]3C[C@H](C)C4=CC(=O)CC[C@]4(C)[C@H]3CC[C@@]21C
95.7%: GFP response vs DMSO [6, 21]
98.5%: GFP response relative to DMSO [7, 24]
inactive: percent of DMSO control GFP [1] 98.4% | GFP response vs DMSO [2] 106% | percent response of DMSO control [3] 90.8% | GFP response vs DMSO [4] 84.8% | GFP response, % of DMSO [5] 95.7% | GFP response vs DMSO [6] 94.3% | GFP response relative to DMSO [7] 98.8% | GFP response vs DMSO [8] 93.3% | GFP response, % of DMSO [9] 101% | vesicle binding response [10] 241% | inhibition [11] -3.57% | aptamer binding inhibition [13] -1% | response [14] 3.07% | inhibition [15] -9.79% | response [16] -0.42% | binding (% of control) [17] 100% | efflux inhibition (fraction of control) [18] 0.08 | inhibition [19] 20% | differentiation response [20] 10%
97.9%: GFP response relative to DMSO [7, 23]
101%: GFP response, % of DMSO [9, 22]
102%: GFP response, % of DMSO [9, 21]
63.9%: double positive events [10]
97.2%: GFP response vs DMSO [6, 22]
